Measurements: PubChem BioAssay (NCATS)
Values without a mark were called inactive. Inconclusive results are not listed. The source made the active and inactive calls. Unless noted, the call rests on the fitted dose curve; in most records, active means well fitted curve in either direction with a large enough effect (not every such curve was filed as active); inconclusive means small, poorly fitted or top-dose-only effect, or another doubt; inactive means flat fitted curve, though single readings scatter.

Assays:
[1] = AP1 Signaling Pathway (AID 357); conditions: ME-180 AP-1-bla reporter, EGF-induced, beta-lactamase ratio, 5 h; at 17.2 µM (top of the series) unless noted;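 further: ME-180 reporter cells stimulated with EGF at its EC50 level; on the % scale 0 is the no-effect control and ±100 the full control effect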
Summary of the method: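 Modulation of EGF-driven AP-1 transcription was assessed with a beta-lactamase reporter in ME-180 cells. Compound and EC50 EGF were co-incubated 5 hours at 37 °C before 2.5-hour CCF4 loading at room temperature and dual-emission reading.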

[2] = NFAT Signaling Pathway (AID 444); conditions: Jurkat NFAT-bla M1, carbachol, beta-lactamase ratio, 5 h; at 17.2 µM (top of the series) unless noted;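 further: carbachol stimulus at about its EC50 of 1 µM final; on the % scale 0 is the no-effect control and ±100 the full control effect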
Summary of the method: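 Jurkat cells with NFAT-driven β-lactamase reporter and co-expressed M1 receptor, stimulated with carbachol (final 1 uM, ~EC50), compound titration, 5 h at 37 °C. CCF4 loaded 1 h at RT; 460/530 nm ratio gave %activity and AC50.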

[3] = Stat Signaling Pathway (AID 446); conditions: ME-180 SIE beta-lactamase reporter, IL-6 stimulated, 5 h; at 17.2 µM (top of the series) unless noted;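 further: ME-180 cervical cancer cells given 40 pM IL-6 alongside compound; SIE-controlled beta-lactamase reporter measured as 460/530 nm FRET emission ratio; on the % scale 0 is the no-effect control and ±100 the full control effect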
Summary of the method: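 Screening format detects activators and inhibitors alike: ME-180 SIE-bla cells stimulated at 40 pM IL-6 for 5 hrs with compound, then dual-emission beta-lactamase read at 405 nm excitation.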

[4] = target: Glucocorticoid receptor (Homo sapiens) (UniProt P04150); assay: GR-GFP Redistribution (AID 450;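 active means compounds whose dose series gives a full or clear partial fitted curve of increased nuclear translocation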; further: potency means the concentration at half of the fitted maximal effect)
[5] = qHTS Assay for Identification of Small Molecule Agonists for Hypoxia Response Element Signaling Pathway (AID 914; active means well fitted activation curve with a large enough effect in the signal ratio, with a control signal flat, not every such curve was filed as active; the % refers to the signal ratio; further: potency means the concentration at half of the fitted maximal effect; on activation: % of control where 0% means no effect); conditions: ME-180 (cervical carcinoma) HRE-bla reporter, beta-lactamase ratio, CoCl2, 17 h; activation: hits give high values
Summary of the method: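 Reporter activity (beta-lactamase, CCF4 460nm/530nm ratio) in HRE-bla ME-180 cells is recorded after 17 h compound exposure with EC50 CoCl2 at 37 degrees Celsius. AC50 values come from titration data.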

Glucocorticoid receptor (Homo sapiens), sequence (P04150 whole entry, looked up): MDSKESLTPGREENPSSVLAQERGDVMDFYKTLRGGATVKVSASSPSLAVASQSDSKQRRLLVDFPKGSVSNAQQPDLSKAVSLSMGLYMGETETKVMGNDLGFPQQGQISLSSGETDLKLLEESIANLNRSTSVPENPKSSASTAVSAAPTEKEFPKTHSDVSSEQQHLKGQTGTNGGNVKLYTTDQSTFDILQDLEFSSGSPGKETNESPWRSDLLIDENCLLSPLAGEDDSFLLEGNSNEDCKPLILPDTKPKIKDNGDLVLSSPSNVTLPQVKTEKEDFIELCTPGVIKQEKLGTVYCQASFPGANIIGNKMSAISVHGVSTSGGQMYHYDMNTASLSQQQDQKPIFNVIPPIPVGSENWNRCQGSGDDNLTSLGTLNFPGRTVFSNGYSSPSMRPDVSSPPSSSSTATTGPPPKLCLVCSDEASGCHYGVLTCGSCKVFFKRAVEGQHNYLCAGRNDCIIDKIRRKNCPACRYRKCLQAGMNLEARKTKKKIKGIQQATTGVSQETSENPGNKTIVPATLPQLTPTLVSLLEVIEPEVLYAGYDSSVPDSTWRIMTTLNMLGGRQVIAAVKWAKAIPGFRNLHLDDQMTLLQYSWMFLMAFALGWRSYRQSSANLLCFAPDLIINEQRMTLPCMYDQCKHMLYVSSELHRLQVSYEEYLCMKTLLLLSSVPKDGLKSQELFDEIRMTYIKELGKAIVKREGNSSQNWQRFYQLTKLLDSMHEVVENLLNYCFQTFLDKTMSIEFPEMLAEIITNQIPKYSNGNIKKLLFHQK

COC(=O)C(NC(C)=O)(Nc1nc2c(s1)CCCC2)C(F)(F)F (stereo not given)
activity change, negative = inhibition [1]: 1.18%
activity change, negative = inhibition [2]: -2.64%
activity, negative = inhibition [3]: -8.22%
Potency [4]: > 20.6 µM
activation [5]: -17%

CC(=O)N1CCN(c2nc(CC(C)C)c3c(c2C#N)CCC3)CC1
activity change, negative = inhibition [1]: -24.1%
activity change, negative = inhibition [2]: -8.91%
activity, negative = inhibition [3]: -3.38%
Potency [4]: > 20.6 µM
activation [5]: 24.5%

Cc1cc(C)n(C(=O)CN2C(=O)CCC2=O)n1
activity change, negative = inhibition [1]: 14.2%
activity change, negative = inhibition [2]: 0.324%
activity, negative = inhibition [3]: 3.71%
Potency [4]: > 20.6 µM
activation [5]: 6.68%

CSc1cc(C)nc(N(C)C(C)=O)n1
activity change, negative = inhibition [1]: 16.9%
activity change, negative = inhibition [2]: -4.07%
activity, negative = inhibition [3]: -0.18%
Potency [4]: > 20.6 µM
activation [5]: 14.1%

C=CCn1c(=N)c(C(=O)OCC)cc2c(=O)n3cccc(C)c3nc21
activity change, negative = inhibition [1]: 15.5%
activity change, negative = inhibition [2]: -23.4%
activity, negative = inhibition [3]: 28.1%
Potency [4]: > 20.6 µM
Potency [5]: 10 µM (active)

CCOC(=O)CSc1nnc(C)c(=O)[nH]1
activity change, negative = inhibition [1]: 12.3%
activity change, negative = inhibition [2]: -0.387%
activity, negative = inhibition [3]: -1.23%
Potency [4]: > 20.6 µM
activation [5]: -0.909%

CCCOc1ccc(Cn2c(O)cc(=O)[nH]c2=O)cc1
activity change, negative = inhibition [1]: -5.5%
activity change, negative = inhibition [2]: 7.39%
activity, negative = inhibition [3]: -0.906%
Potency [4]: > 20.6 µM
activation [5]: 16.1%

COc1cccc(Cn2c(Oc3ccccc3)nc3c2c(=O)n(C)c(=O)n3C)c1
activity change, negative = inhibition [1]: -23.1%
activity change, negative = inhibition [2]: -10.8%
activity, negative = inhibition [3]: -11.1%
Potency [4]: > 20.6 µM
activation [5]: -17.4%

CC1=CC(c2ccccc2)n2nc(N3C(=O)C4CC=CCC4C3=O)nc2N1 (stereo not given)
activity change, negative = inhibition [1]: 0.952%
activity change, negative = inhibition [2]: 13.9%
activity, negative = inhibition [3]: 11.6%
Potency [4]: > 20.6 µM
activation [5]: 6.95%

CCOc1ccc(CSC(CC(=O)O)C(=O)O)cc1 (stereo not given)
activity change, negative = inhibition [1]: -0.441%
activity change, negative = inhibition [2]: -5.85%
activity, negative = inhibition [3]: 11.1%
Potency [4]: > 20.6 µM
activation [5]: 14.8%

COc1ccc2c(c1)c(C(=O)CN1CCOCC1)c(C)n2C
activity change, negative = inhibition [1]: 12%
activity change, negative = inhibition [2]: 0.787%
activity, negative = inhibition [3]: 10.6%
Potency [4]: > 20.6 µM
activation [5]: 8.25%

CCOc1ccc(C2C(C#N)=C(N)SC(N)=C2C#N)cc1OC
activity change, negative = inhibition [1]: 0.186%
activity change, negative = inhibition [2]: 10.8%
activity, negative = inhibition [3]: -5.25%
Potency [4]: > 20.6 µM
activation [5]: -15.3%

O=C1CSC(=Nc2ccc(O)cc2)N1c1ccc(O)cc1
activity change, negative = inhibition [1]: 24.5%
activity change, negative = inhibition [2]: -9.67%
activity, negative = inhibition [3]: 13.7%
Potency [4]: > 20.6 µM
activation [5]: -9.31%

CCOC(=O)c1c(CNCCN(CC)CC)n(C)c2cc(Br)c(OC)cc12
activity change, negative = inhibition [1]: 5.94%
activity change, negative = inhibition [2]: 5.36%
activity, negative = inhibition [3]: -6.2%
Potency [4]: > 20.6 µM
activation [5]: -9.75%

COc1cc(NC(=O)NC(C)(C(F)(F)F)C(F)(F)F)cc(OC)c1OC
activity change, negative = inhibition [1]: -9.62%
activity change, negative = inhibition [2]: 19.4%
activity, negative = inhibition [3]: -4.15%
Potency [4]: > 20.6 µM
activation [5]: -29.2%

CC(=O)CCn1c(=O)n(CCC(C)=O)c(=O)n(CCC(C)=O)c1=O
activity change, negative = inhibition [1]: 5.12%
activity change, negative = inhibition [2]: 6.61%
activity, negative = inhibition [3]: -1.84%
Potency [4]: > 20.6 µM
activation [5]: 11.1%

Cc1nn(C)cc1C1C2=C(CC(C)(C)CC2=O)OC2=C1C(=O)CC(C)(C)C2
activity change, negative = inhibition [1]: 3.4%
activity change, negative = inhibition [2]: -23.9%
activity, negative = inhibition [3]: 4.21%
Potency [4]: > 20.6 µM
activation [5]: 1.79%

Oc1ccccc1CNn1cnnc1
activity change, negative = inhibition [1]: -0.712%
activity change, negative = inhibition [2]: 15.6%
activity, negative = inhibition [3]: 4.83%
Potency [4]: > 20.6 µM
activation [5]: 7.68%

O=C(CNC1C(=O)Nc2ccccc21)Sc1ccccc1 (stereo not given)
activity change, negative = inhibition [1]: -0.11%
activity change, negative = inhibition [2]: -10.4%
activity, negative = inhibition [3]: 9.1%
Potency [4]: > 20.6 µM
activation [5]: 4%

Fc1ccc(-c2cnc[nH]2)cc1
activity change, negative = inhibition [1]: 3.07%
activity change, negative = inhibition [2]: -3.45%
activity, negative = inhibition [3]: -3.45%
Potency [4]: > 20.6 µM
activation [5]: 14%

CC(C)CNC(=O)c1c(N)n(/N=C/c2cccnc2)c2nc3ccccc3nc12
activity change, negative = inhibition [1]: 9.25%
activity change, negative = inhibition [2]: 329% [activator] (active)
activity, negative = inhibition [3]: 16.6%
Potency [4]: > 20.6 µM
Potency [5]: 10 µM (active)

N#CC12CCCCC1CC1CCCCC1(C#N)N2Cc1cccnc1 (stereo not given)
activity change, negative = inhibition [1]: 11.8%
activity change, negative = inhibition [2]: -6.79%
activity, negative = inhibition [3]: 4.8%
Potency [4]: > 20.6 µM
activation [5]: 9.28%
